Screening data from PubChem BioAssay.
Pf growth 48h: inhibits P. falciparum growth in the first generation, 48 h; P. falciparum luciferase growth in erythrocytes, 48 h; Potency, µM (titrated, usually from 28.7 µM), usual class: inhibitors; 310,000 compounds, 5.9% hits
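Here the parasites carry a stable luciferase gene and grow inside erythrocytes in Albumax-based RPMI medium with compound for one erythrocytic cycle. Activity is scored as loss of luminescent signal.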
Shiga toxin inh: Shiga toxin inhibition; Vero cells, Shiga toxin protein synthesis inhibition reporter; 290,000 compounds, 9.2% hits; inhibition, % at 38.7 µM; in the data active = inhibition mostly above about 28%, no sharp cut-off; inactive = mostly below about 43%
CHX counter: affects cycloheximide protein synthesis inhibition readout, counter-screen. 300,000 compounds, 12% hits. max response, %. cell reporter, cycloheximide protein synthesis inhibition counterscreen. AID 2314; in the data active = max response mostly above about 13%, no sharp cut-off; inactive = mostly below about 14%; note: read at 38.3 µM for the half of the compounds with a filed dose
SARS PLP yeast: SARS-CoV PLP inhibition in yeast | S. cerevisiae expressing SARS-CoV PLpro, growth rescue | Potency, µM (series often up to 32.9 µM), actives largely listed as activators | 330,000 compounds, 0.19% hits; calls by dose curve; note: nearly all actives have a fitted effect of over 55% in size
AMA1 RON2 block: disrupts binding of P. falciparum AMA1 to RON2; AlphaScreen AMA1-biotinylated RON2 peptide binding; Potency, µM (top dose mostly 58.2 µM), most hits filed as inhibitors; 360,000 compounds, 0.2% hits; AID 720542; note: nearly all actives have a fitted effect of over 45% in size
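AMA1 (3D7) with his tag at 25 nM final met compounds first, then biotinylated RON2 peptide at 25 nM; detection used donor plus acceptor beads, 10 µg/mL apiece, read by AlphaScreen after 30 min at room temperature.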
Pf growth 96h: P. falciparum growth inhibition at 96 hours. 320,000 compounds, 6.9% hits. P. falciparum luciferase reporter growth, 96 h. Potency, µM (series often up to 28.7 µM), actives largely listed as inhibitors. AID 504834
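Infected RBCs, 2% Hct / 0.05% parasitemia final; luciferase-reporter P. falciparum; cpd 96 h, 37 C, 5% CO2; luciferase detection reagent; luminescence.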
Each line names hits and unclear results; the compound was inactive in the other large screens. Most compounds without a hit are left out; they make up all but 19% or so of the library. Unless noted, calls come from the whole dose curve; as a rule, active = well fitted curve in the direction sought with a large enough effect; inconclusive = small, poorly fitted or top-dose-only effect, or another doubt; inactive = no such curve, though single readings can be large; an effect the other way counts as inactive or inconclusive.

O=C(CN1C(=O)NC2(CCCC2)C1=O)OCc1ccccc1F	none (no result: Shiga toxin inh, CHX counter)
CC(C)(C)c1cc(NCc2ccccn2)n2ncc(-c3ccc(Cl)cc3)c2n1	Pf growth 48h 3.3µM, Pf growth 96h inconclusive
Cc1ccc2c(CC(=O)NCCc3ccc(S(N)(=O)=O)cc3)coc2c1	none
CCc1sc(C(=O)Nc2cc(Cl)ccc2N2CCCCC2)cc1C	Pf growth 96h 14.7µM (no result: Pf growth 48h)
CN(C)c1ccc(CNc2nc(-c3ccccc3)nn2S(C)(=O)=O)cc1	AMA1 RON2 block inconclusive
C/C(Cn1nnc2ccccc21)=N\NC(=O)c1cccc(Br)c1	Shiga toxin inh active, CHX counter 24, Pf growth 96h inconclusive
NNC(=O)C1CC1c1ccccc1 (stereo unspecified)	Pf growth 96h 9.3µM
COCCCNCCCCOc1ccc(OCc2ccccc2)cc1	Pf growth 48h inconclusive, Shiga toxin inh 97.4, CHX counter 30.3
CCC(=O)Nc1cc(=O)[nH]c2ncnn12	none
COc1ccc(S(=O)(=O)NC(=O)C2(C)CCN2C(=O)Cc2ccccc2)cc1OC (stereo unspecified)	none (no result: Pf growth 48h, Shiga toxin inh, CHX counter, SARS PLP yeast, Pf growth 96h)
Cc1cc(C)cc(N(CC(=O)Nc2ccccc2C(=O)N2CCOCC2)S(C)(=O)=O)c1	none
COc1ccc(NC(=O)C2CCN(c3nc(-c4ccc(OC)cc4)no3)CC2)cc1	none
CCc1ccc(NC2=CC(=O)CC(C)(C)C2)cc1	none
Cn1cccc1CNCC(O)c1ccccc1 (stereo unspecified)	Pf growth 48h inconclusive
Cc1ccc(C(=O)O)cc1NC(=S)NC(=O)c1ccc(-c2ccccc2)cc1	Shiga toxin inh 57, CHX counter 31
CCCCCN(C(=O)NC(=O)Nc1ccc(C)cc1C)S(C)(=O)=O	none
O=C(Nc1cc2c(cc1Br)OCCO2)c1cccnc1	CHX counter 24
Cc1ccc(/C(O)=C2\C(=O)C(=O)N(CC(C)O)C2c2ccccn2)cc1 (stereo unspecified)	none
COc1ccc(/C=N/NC(=S)Nc2ccccc2)cc1COc1ccc(F)cc1F	Pf growth 48h inconclusive, Pf growth 96h inconclusive
COc1ccc(Nc2nc(N)nc(CSC(=S)N3CCOCC3)n2)cc1	Shiga toxin inh 67, CHX counter 39
Cc1cccc(NC(=O)CN(c2ccc(C(C)C)cc2)S(=O)(=O)c2c(C)nn(C)c2C)n1	Pf growth 96h 2.9µM (no result: Pf growth 48h)
COC(=O)c1ccc(N/C=C\C(=O)c2ccc3c(c2)OCO3)cc1	Shiga toxin inh 57, CHX counter 18
Cc1ccc(OCCn2c(=S)[nH]c3ccccc32)c(C(C)C)c1	Pf growth 48h 11.7µM
COc1ccc(Nc2nccc(OC)c2C#N)cc1	none
C=C(C)CNC(=S)N/N=C/c1c(F)cccc1F	Pf growth 96h inconclusive
CCO[C@H]1OC(C(=O)O)=C[C@@H](c2ccc3c(c2)OCO3)[C@@H]1CCCO	none
CCCC(=O)c1cn(CC(=O)OC)c2ccccc12	SARS PLP yeast inconclusive, Pf growth 96h 1µM
CCN(CC)S(=O)(=O)c1ccc(NC(=O)c2ccc(OCC3CCCO3)cc2)cc1 (stereo unspecified)	Pf growth 48h 9.3µM, Pf growth 96h 9.3µM (no result: Shiga toxin inh, CHX counter)
Cc1cccc(N(C)S(=O)(=O)c2nnc(NC(=O)c3ccco3)s2)c1	Pf growth 96h inconclusive
O=C(O)/C=C/c1ccc([N+](=O)[O-])o1	Pf growth 96h inconclusive
COCCN1C(=O)C(=O)/C(=C(/O)c2ccc(S(=O)(=O)N3CCOCC3)cc2)C1c1cccc([N+](=O)[O-])c1 (stereo unspecified)	none
O=P(O)(O)C(O)(Cn1ccnc1)P(=O)(O)O	none (no result: SARS PLP yeast, AMA1 RON2 block)
COc1ccc(CNc2nc3ccccc3n2CCN2CCOCC2)cc1	Pf growth 48h inconclusive, Pf growth 96h inconclusive
Cc1cccnc1NC(=S)NC(=O)c1cncc(Br)c1	Shiga toxin inh 91.4, CHX counter 35.2
C/C(=N\NC(=O)c1ccc(Cl)cc1)c1ccc2[nH]ccc2c1	CHX counter 24, Pf growth 96h inconclusive
Cc1cc(=O)oc2cc(OCCCC[n+]3ccccc3)ccc12	Pf growth 48h 5.2µM, Pf growth 96h inconclusive
CNC(=O)C1Cc2c(-c3ccccc3Oc3ccccc3)ccnc2O1 (stereo unspecified)	none (no result: Pf growth 48h, Shiga toxin inh, CHX counter, SARS PLP yeast, Pf growth 96h)
